The sample as a whole holds a higher share of hits than the screen did.
CD40 NFkB inh: CD40 pathway inhibition in BL2 cells. BL2 NF-kB luciferase reporter, CD40L-induced, 4 h. inhibition, % at 10 µM. actives 0.94% (n = 83,000). AID 1053188;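 active means mean inhibition of at least 50% with a set share of replicates also reaching that level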
Each line names hits and unclear results; the compound was inactive in the other large screens; [ ] = dose if it differs, or a comment.

Cc1onc(-c2ccccc2)c1C(=O)OCC(=O)c1ccc[nH]1	none
CCc1csc(N2[C@H](C#N)[C@H](c3ccc(C#Cc4ccc(F)cc4)cc3)[C@H]2CO)n1	CD40 NFkB inh 77.1[25 µM]
O=C(c1cccc(F)c1)N1C[C@H]2[C@@H](c3ccccc31)[C@H](CO)N2C(=O)c1ccccn1	none
C[C@@H]1CN([C@@H](C)CO)C(=O)c2ccccc2-c2ccccc2CO[C@@H]1CN(C)Cc1ccncc1	none
O=C(Cn1ncc(Cl)c(Cl)c1=O)c1ccc2c(c1)OCCO2	CD40 NFkB inh 98
CC(C)NC(=O)N1C[C@@H]2C(c3ccc(Br)cc3)[C@H](C1)N2Cc1ccc(F)cc1 (stereo partly specified)	none
O=C(C[C@H]1CC[C@@H]2[C@H](COC[C@@H](O)CN2C(=O)Cc2ccccc2)O1)NC1Cc2ccccc2C1	none
CCNC(=O)[C@H]1[C@H](CO)[C@H]2Cn3c(ccc(-c4ccncc4)c3=O)[C@H]2N1Cc1cc(F)ccc1F	none
O=C(C1CCOCC1)N1C[C@@H]2N[C@H](C1)C2c1ccc(/C=C/c2ccccc2)cc1 (stereo partly specified)	none
C[C@@H]1CN([C@H](C)CO)C(=O)c2c(c3ccccc3n2C)-c2ccccc2CO[C@H]1CN(C)Cc1cccc(O)c1	none
Cc1cnc(NC(=O)c2ccc(OCC3CCCO3)cc2)s1 (stereo unspecified)	CD40 NFkB inh 80
COC(=O)c1ccc2c(=O)[nH]c(COC(=O)c3c(-c4ccccc4)noc3C)nc2c1	CD40 NFkB inh 29
Cc1noc(C)c1S(=O)(=O)Nc1ccc2c(c1)CC(=O)N([C@@H](C)CO)C[C@@H](C)[C@@H](CN(C)Cc1ccccc1)O2	none
O=C(C[C@@H]1CC[C@@H]2[C@H](COC[C@H](O)CN2Cc2cccc(Cl)c2)O1)NCc1cccc(F)c1	none
CC(=O)N1[C@@H]2Cn3c(ccc(-c4ccccc4F)c3=O)[C@H]1[C@@H](C(=O)NC1CCC1)[C@@H]2CO	none
CO[C@H]1CC[C@H]2CCN(C)C(=O)CCCN(C)C(=O)c3cc(C#N)ccc3OC[C@@H]1O2	none
CCCN(CCC)CC1CCCCN1CCNC(=O)N1c2ccccc2C(=O)Nc2cccnc21 (stereo unspecified)	none
CCCNC(=O)N1C[C@@H]2[C@H](c3ccccc31)[C@H](CO)N2C(=O)NC(C)C	none
Cc1cc(C(=O)COC(=O)c2ccc(Cl)c(S(N)(=O)=O)c2)c(C)n1CC1CCCO1 (stereo unspecified)	none
COc1cc2c(cc1OC)[C@@H]1Cc3ccc(OC)c(OC)c3CN1CC2	none
O=C(c1ccc(F)cc1)N1CC(=O)N2[C@H](CO)[C@H](c3ccc(C#CC4CCCC4)cc3)[C@H]2C1	none
Cc1onc(-c2ccccc2)c1-c1nc2ccccc2c(=O)o1	CD40 NFkB inh 56
O=C(NCC(F)(F)F)[C@@H]1[C@@H](CO)[C@@H]2Cn3c(cccc3=O)[C@H]1N2CC1CCCC1	none
O=C(Nc1ccccc1F)N[C@H]1C=C[C@@H](CC(=O)N2CCCCC2)O[C@@H]1CO	none
CO[C@@H]1CN(C)C(=O)c2cc(NS(C)(=O)=O)ccc2OC[C@@H](C)N(C(=O)C2CCOCC2)C[C@@H]1C	none
N#Cc1cccc(-c2ccc(C3[C@H]4CNC[C@@H]3N4Cc3cccc(F)c3)cc2)c1 (stereo partly specified)	none
COc1ccc(CN(C)C[C@H]2Oc3ccc(NS(=O)(=O)c4ccc(Cl)cc4)cc3CC(=O)N([C@@H](C)CO)C[C@@H]2C)cc1	none
CNC[C@@H]1Oc2c(N)cccc2C(=O)N(C)C[C@@H]1C	none
COc1ccc2[nH]c(=O)c(CN(C(=O)c3cccnc3)c3ccccc3)cc2c1	none
c1coc(-c2nnc(-c3ccc4c(c3)OCO4)o2)c1	none
Clc1ccc(C[n+]2cc(-c3ccccc3)n3c2CCCCC3)c(Cl)c1	CD40 NFkB inh 65
CN1CCN(C(CNS(=O)(=O)c2ccc(Br)cc2)c2ccc3c(c2)OCO3)CC1 (stereo unspecified)	none
CCC(=O)N1[C@H](CO)[C@@H](c2ccccc2)C12CN(C(=O)Nc1ccccc1F)C2	none
O=c1cc(-c2ccccc2)oc2cc(OCc3ccccc3)cc(O)c12	none
CN(C)CC(=O)N1[C@H](CO)[C@H](c2ccccc2-c2ccc(C(=O)N(C)C)cc2)[C@@H]1C#N	none
COc1ccc2c3c(n(C)c2c1)[C@@H](CO)N(C(=O)CN(C)C)CC31CCN(Cc2cncnc2)CC1	none
O=C1CCCCC1Sc1nnc(-c2ccc3c(c2)OCO3)o1 (stereo unspecified)	CD40 NFkB inh 95
Nc1nc(N)c2cc(Sc3ccc(Cl)cc3)ccc2n1	none
CN(C)CCCCOc1ccc(F)cc1	none
CC(=O)N(C(C)=O)c1ncnc2c1c(-c1ccc(Cl)cc1)nn2C(C)(C)C	CD40 NFkB inh 55
CC1(C(=O)Nc2ccccc2Br)CCN1C(=O)Cc1ccc(Cl)cc1Cl (stereo unspecified)	none
CN1CCN(C(=O)C[C@@H]2CC[C@@H]3[C@H](COc4ccc(NC(=O)C5CCCC5)cc4C(=O)N3C)O2)CC1	none
Nc1nc(N)c2cc(CNc3ccc(Cl)c(Cl)c3)ccc2n1	CD40 NFkB inh 91.6
O=C(CNC(=O)c1ccc(Br)cc1)N/N=C/c1ccc[nH]1	none

Screens deposited in PubChem BioAssay by Broad Institute.
